The record followed here is ChEMBL document CHEMBL2218924, “A broad activity screen in support of a chemogenomic map for kinase signalling research and drug discovery” (Biochem J, 2013).

Assay [1] has as its target Mitogen-activated protein kinase 11 (Homo sapiens) (UniProt Q15759). Particulars: at 1 µM.
Assay [2] has the same target. As to conditions: at 10 µM.
The target in assay [3] is T1, Serine/threonine-protein kinase Sgk1 (Homo sapiens) (UniProt O00141).
T1 sequence (whole entry): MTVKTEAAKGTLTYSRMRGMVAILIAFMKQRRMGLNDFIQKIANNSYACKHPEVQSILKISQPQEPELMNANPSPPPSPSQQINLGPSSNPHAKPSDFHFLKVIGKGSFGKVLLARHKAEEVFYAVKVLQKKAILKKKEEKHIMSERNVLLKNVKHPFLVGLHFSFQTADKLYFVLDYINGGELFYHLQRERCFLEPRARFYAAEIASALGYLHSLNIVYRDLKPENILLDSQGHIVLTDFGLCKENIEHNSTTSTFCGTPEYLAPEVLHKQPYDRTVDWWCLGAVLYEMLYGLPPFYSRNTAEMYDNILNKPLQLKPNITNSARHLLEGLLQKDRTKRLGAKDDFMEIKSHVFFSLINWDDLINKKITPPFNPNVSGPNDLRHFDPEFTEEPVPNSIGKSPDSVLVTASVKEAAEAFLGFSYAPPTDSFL
As to conditions: at 1 µM.

The target in assay [4] is T1, Serine/threonine-protein kinase Sgk1 (Homo sapiens). As to conditions: at 10 µM.
Assay [5] deals with T2, Serine/threonine-protein kinase Sgk2 (Homo sapiens) (UniProt Q9HBY8).
T2 sequence (whole entry): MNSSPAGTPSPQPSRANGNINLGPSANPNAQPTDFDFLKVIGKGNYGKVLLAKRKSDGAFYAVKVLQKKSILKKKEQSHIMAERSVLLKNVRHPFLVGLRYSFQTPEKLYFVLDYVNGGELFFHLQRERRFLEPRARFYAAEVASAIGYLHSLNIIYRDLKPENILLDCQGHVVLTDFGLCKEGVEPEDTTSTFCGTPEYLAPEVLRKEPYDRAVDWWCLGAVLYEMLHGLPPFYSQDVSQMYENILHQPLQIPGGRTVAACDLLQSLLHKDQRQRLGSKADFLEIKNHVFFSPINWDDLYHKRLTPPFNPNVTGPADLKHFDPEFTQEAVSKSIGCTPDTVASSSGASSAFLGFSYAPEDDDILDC
As to conditions: at 1 µM.

Assay [6] deals with T2, Serine/threonine-protein kinase Sgk2 (Homo sapiens). As to conditions: at 10 µM.
The target in assay [7] is Serine/threonine-protein kinase SIK1 (Homo sapiens) (UniProt P57059). As to conditions: at 1 µM.
For assay [8], the target named is T3, Mitogen-activated protein kinase 13 (Homo sapiens) (UniProt O15264).
T3 sequence (whole entry): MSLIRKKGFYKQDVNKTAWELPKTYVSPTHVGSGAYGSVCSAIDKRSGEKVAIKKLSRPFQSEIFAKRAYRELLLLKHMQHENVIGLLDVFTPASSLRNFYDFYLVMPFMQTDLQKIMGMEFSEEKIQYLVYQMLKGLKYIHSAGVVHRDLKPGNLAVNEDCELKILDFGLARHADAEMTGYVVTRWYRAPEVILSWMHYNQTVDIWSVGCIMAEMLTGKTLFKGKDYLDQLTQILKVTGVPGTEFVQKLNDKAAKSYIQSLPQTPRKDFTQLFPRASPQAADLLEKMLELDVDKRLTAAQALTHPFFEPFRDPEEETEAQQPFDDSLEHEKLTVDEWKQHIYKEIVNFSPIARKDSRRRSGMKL
Particulars: at 1 µM.

The target of assay [9] is T3, Mitogen-activated protein kinase 13 (Homo sapiens). As to conditions: at 10 µM.
For assay [10], the target named is T4, Serine/threonine-protein kinase Sgk3 (Homo sapiens) (UniProt Q96BR1).
T4 sequence (whole entry): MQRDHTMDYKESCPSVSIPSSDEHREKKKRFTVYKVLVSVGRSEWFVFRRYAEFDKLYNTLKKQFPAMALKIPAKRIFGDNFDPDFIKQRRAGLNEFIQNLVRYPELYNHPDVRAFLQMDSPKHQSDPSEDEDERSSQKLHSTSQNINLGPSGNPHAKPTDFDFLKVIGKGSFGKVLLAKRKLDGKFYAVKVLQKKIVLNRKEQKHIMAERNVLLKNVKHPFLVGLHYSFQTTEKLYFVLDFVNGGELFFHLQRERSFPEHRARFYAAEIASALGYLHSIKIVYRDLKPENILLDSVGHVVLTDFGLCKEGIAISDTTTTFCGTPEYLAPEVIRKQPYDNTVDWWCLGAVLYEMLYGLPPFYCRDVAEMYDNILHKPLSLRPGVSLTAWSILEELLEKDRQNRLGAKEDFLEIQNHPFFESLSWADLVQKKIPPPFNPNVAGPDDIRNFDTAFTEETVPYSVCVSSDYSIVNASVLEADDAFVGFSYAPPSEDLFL
As to conditions: at 10 µM.

Chain of Mitogen-activated protein kinase 11 (Homo sapiens) (Q15759 whole entry): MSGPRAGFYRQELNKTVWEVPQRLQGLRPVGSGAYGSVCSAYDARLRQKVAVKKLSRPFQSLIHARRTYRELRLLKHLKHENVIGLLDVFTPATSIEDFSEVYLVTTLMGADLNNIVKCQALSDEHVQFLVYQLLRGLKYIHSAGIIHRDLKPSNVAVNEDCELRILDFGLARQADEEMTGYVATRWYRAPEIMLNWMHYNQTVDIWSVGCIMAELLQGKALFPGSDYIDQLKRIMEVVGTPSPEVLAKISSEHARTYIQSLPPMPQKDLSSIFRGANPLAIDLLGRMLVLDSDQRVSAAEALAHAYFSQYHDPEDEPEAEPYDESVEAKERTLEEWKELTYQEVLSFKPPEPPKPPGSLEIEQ
Chain of Serine/threonine-protein kinase SIK1 (Homo sapiens) (P57059 whole entry): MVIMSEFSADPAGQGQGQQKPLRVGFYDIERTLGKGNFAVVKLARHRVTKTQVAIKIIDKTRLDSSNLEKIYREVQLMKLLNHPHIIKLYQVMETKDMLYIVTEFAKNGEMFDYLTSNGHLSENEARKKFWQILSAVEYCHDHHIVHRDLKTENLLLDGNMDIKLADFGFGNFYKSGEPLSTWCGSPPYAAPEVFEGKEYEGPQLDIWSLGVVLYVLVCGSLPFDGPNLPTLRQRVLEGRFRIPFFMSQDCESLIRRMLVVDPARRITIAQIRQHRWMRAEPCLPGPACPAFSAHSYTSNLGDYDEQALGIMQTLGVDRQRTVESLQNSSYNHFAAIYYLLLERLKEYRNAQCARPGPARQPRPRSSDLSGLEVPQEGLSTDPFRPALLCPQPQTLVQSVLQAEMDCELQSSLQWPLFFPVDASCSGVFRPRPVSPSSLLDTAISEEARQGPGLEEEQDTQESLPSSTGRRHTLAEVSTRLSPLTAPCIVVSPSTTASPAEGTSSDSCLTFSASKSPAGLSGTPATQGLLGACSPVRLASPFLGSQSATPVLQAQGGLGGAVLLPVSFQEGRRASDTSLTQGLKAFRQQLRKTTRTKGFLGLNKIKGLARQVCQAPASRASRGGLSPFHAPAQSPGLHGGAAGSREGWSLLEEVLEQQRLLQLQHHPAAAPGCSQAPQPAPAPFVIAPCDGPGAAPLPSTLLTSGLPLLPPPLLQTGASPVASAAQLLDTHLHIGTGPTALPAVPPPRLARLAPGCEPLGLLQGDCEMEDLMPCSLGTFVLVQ

For the compound `COc1ccc(-c2cnc3c(-c4ccsc4)cnn3c2)cc1`, the residual activity in [1] was determined as 94%; in assay [2] it was 95%; in assay [3], 99%; in assay [4], 94%; in assay [5], 97%; in assay [6], 83%. In assay [7], the residual activity stood at 87%.
Regarding `O=C1NC(=O)c2c1c1c3ccccc3[nH]c1n1cncc21`, the residual activity in assay [1] amounted to 90%; in assay [2], 87%; in assay [8], 93%; in [9] it was 88%; in assay [3] it was 66%; in [4], 47%. Further, the residual activity in assay [5] was determined as 52%; in assay [6], 38%; in assay [10], 67%; in assay [7], 83%.
As for `CCCCc1c(-c2ccc(OC)cc2)[nH]c2nccnc12`, the residual activity in assay [1] stood at 106%; in [3], 106%; in assay [4] it was 117%; in [5], 90%; in assay [6], 81%; in [10] it was 88%. Further, the residual activity in [7] worked out at 86%.
In the case of `COc1cc2nccc(Oc3ccc(NC(=S)NC(=O)c4ccccc4C)cc3)c2cc1OC`, the residual activity in assay [1] turned out to be 83%; in assay [2], 87%; in assay [8], 101%; in assay [9] it was 87%; in assay [5] it was 99%; in [10], 79%. For the same compound, in assay [7], the residual activity worked out at 32%.
Turning to `Cn1sc(=O)n(Cc2ccccc2)c1=O`, the residual activity in [1] is 89%; in [2], 89%; in assay [8], 100%; in assay [9], 98%; in assay [3] it was 91%; in assay [4], 96%. Moreover, the residual activity in assay [5] is 91%; in assay [10], 86%.
As to `CCOC(=O)c1c(C)[nH]c(/C=C2\C(=O)Nc3ccccc32)c1C`, the residual activity in assay [1] worked out at 98%; in assay [2] it was 77%; in assay [5], 82%; in assay [6], 76%.
As for `O=C(c1ccccc1)c1ccc(N2CCOCC2)cc1O`, the residual activity was 96% in [1]; 91% in assay [2]; 79% in assay [3]; 95% in assay [4]; 134% in [5]; 68% in [6]. The residual activity in assay [10] came to 88%; in assay [7] it was 97%.
`O=C1Nc2ccc(Cl)cc2/C1=C/c1cc(Cl)c(O)c(Cl)c1`: the residual activity in assay [1] turned out to be 88%; in assay [2], 67%; in assay [9], 93%; in [3], 64%; in assay [4] it was 69%; in assay [5], 84%. Further, the values for the residual activity in assay [6], in [10] and in [7] were 55%, 81% and 72%, respectively.
As to `Nc1ncnc2[nH]nc(Nc3ccc(F)cc3)c12`, the residual activity was 103% in [1]; 103% in assay [8]; 94% in assay [9]; 94% in assay [3]; 74% in [4]; 113% in assay [5]. Besides, the residual activity was 43% in [6], 80% in assay [10] and 48% in assay [7].
As for `Nc1ncnc2c1c(-c1ccc(Oc3ccccc3)cc1)cn2C1CCCC1`, the residual activity came to 87% in [1]; 75% in [2]; 95% in assay [8]; 110% in assay [3]; 111% in assay [4]; 98% in assay [5]. Also, the residual activity in assay [6] worked out at 78%; in assay [10], 86%; in assay [7], 78%.
For the compound `COc1cc2c(cc1OC)-c1n[nH]c(Nc3cccc(F)c3)c1C2`, the residual activity came to 60% in [1]; 25% in [2]; 102% in assay [8]; 74% in assay [9]; 70% in [3]; 109% in [5]. Also, the values for the residual activity in assay [6] and in assay [7] were 98% and 4%, respectively.
Take `NC(=O)c1ccc(-c2nc(-c3ccc4c(c3)OCCO4)c(-c3ccccn3)[nH]2)cc1`: the residual activity in [1] stood at 93%; in [2], 88%; in assay [3] it was 98%; in assay [4] it was 90%; in assay [5] it was 97%; in [6], 89%.
For the compound `CCCC(=O)Oc1ccc2[nH]c(C(=O)c3cc4ccccc4[nH]3)cc2c1`, the residual activity in [1] came out at 104%; in assay [8], 104%; in [9] it was 86%; in assay [3], 101%; in [4], 95%; in assay [5], 99%. Also, the residual activity came out at 96% in [6], 85% in [10] and 83% in assay [7].
On to `CN([C@@H](Cc1ccc(OS(=O)(=O)c2cccc3cnccc23)cc1)C(=O)N1CCN(c2ccccc2)CC1)S(=O)(=O)c1cccc2cnccc12`, for which the residual activity in assay [1] stood at 113%; in assay [8], 81%; in assay [3], 123%; in assay [10], 83%.
For the compound `Fc1ccc(-c2nc3n(c2-c2ccncc2)CCS3)cc1`, the residual activity worked out at 80% in [1], 23% in assay [2] and 139% in assay [7].
Regarding `O=C(CCCc1ccc(-c2ccccc2F)cc1)Nc1ccc(O)cc1`, the residual activity in assay [1] was found to be 105%; in [2], 95%; in assay [8] it was 105%; in assay [9] it was 96%; in [3] it was 83%; in assay [4], 179%. Besides, the residual activity in [5] is 131%; in assay [6], 135%.
Regarding `CC(C)(C)c1nc2c3ccc(F)cc3c3c(=O)[nH]ccc3c2[nH]1`, the residual activity amounted to 62% in assay [1]; 69% in assay [2]; 63% in assay [3]; 68% in assay [4]; 63% in assay [5]; 55% in assay [6]. The residual activity in assay [7] came to 31%.
`O=C(O)/C=C/c1cc(Br)c(Br)c(Br)c1Br`: the residual activity amounted to 107% in [1]; 126% in [2]; 103% in assay [8]; 93% in assay [9]; 100% in assay [3]; 49% in assay [4]. The residual activity in assay [5] came to 83%; in [6], 41%; in assay [10], 84%.
As for `Nc1ncnc2c1cnn2-c1ccccc1`, the residual activity was found to be 97% in assay [1]; 85% in [2]; 90% in assay [3]; 98% in [4]; 68% in [6]; 93% in assay [10].
For `NC(=O)Nc1sc(-c2ccc(F)cc2)cc1C(N)=O`, the residual activity came to 89% in assay [1]; 68% in assay [2]; 90% in [8]; 73% in [9]; 85% in [10]; 28% in [7].
Take `CC(C)[C@H](CO)Nc1nc(Nc2cc(N)cc(Cl)c2)c2ncn(C(C)C)c2n1`: the residual activity turned out to be 119% in assay [1]; 99% in [2]; 95% in [5]; 51% in assay [6]; 92% in assay [10].
For the compound `COc1cc2nccc(Oc3ccc(NC(=O)Nc4cc(C)on4)c(Cl)c3)c2cc1OC`, the residual activity came out at 19% in [1], 97% in assay [9], 103% in assay [5] and 79% in [6].
Consider `O=c1cc(N2CCOCC2)oc2c1ccc1ccccc12`, for which the residual activity in [1] came out at 93%; in [2] it was 101%; in [8] it was 100%; in assay [9], 95%; in assay [3], 105%; in assay [4], 97%. Also, the residual activity came out at 92% in [5], 86% in [6], 97% in [10] and 95% in [7].
For the compound `CC(C)(C)n1nc(Cc2cccc3ccccc23)c2c(N)ncnc21`, the residual activity in assay [1] turned out to be 64%; in assay [2] it was 22%; in assay [8] it was 101%; in [9] it was 95%; in assay [3], 100%; in [4] it was 127%. Moreover, the residual activity in assay [5] turned out to be 101%; in assay [6], 78%; in assay [10] it was 105%; in assay [7], 72%.
For the compound `O=C(NC(NC(=S)Nc1ccc(F)c([N+](=O)[O-])c1)C(Cl)(Cl)Cl)C(c1ccccc1)c1ccccc1` (centres undefined), the residual activity is 98% in assay [1]; 97% in assay [2]; 95% in [8]; 104% in [9]; 83% in assay [4]; 77% in assay [10]. Moreover, the residual activity in [7] came out at 136%.
Turning to `CSc1nc(-c2ccc(F)cc2)c(-c2ccnc(NC(C)c3ccccc3)c2)[nH]1` (centres undefined), the residual activity in assay [1] was 10%; in [2], -2%; in [6] it was 91%; in assay [7], 144%.
